Test systems include HCT-15 colon; HT29 colon; SNB-75 CNS; SNB-19 CNS; U251 CNS; PC-3 prostate; SK-MEL-5 melanoma; UACC-62 melanoma; LOX IMVI melanoma; SK-MEL-28 melanoma; SK-MEL-2 melanoma; EKVX NSCLC; SN12C renal; UO-31 renal; TK-10 renal; ACHN renal; CAKI-1 renal; A498 renal; CCRF-CEM leukemia; MOLT-4 leukemia.
Holding throughout (assay): NCI-60 one-dose screen, 48 h (100 = growth as untreated, 0 = no growth, -100 = all killed)
Common to all, as to settings: 10 µM unless noted

This is part of a sample that, as a whole, favours compounds with a hit. Of some 83,000 tested, about 20% had one in any assay.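 Growth was measured after 48 h exposure to one concentration of compound in 96-well plates. Values under 10 count as active.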 Values without a mark were called inactive. Active and inactive are the calls of the source.

Turning to `COc1ccc(-c2cc(-c3ccc(Cl)cc3)c(C#N)c(=O)n2Cc2ccc(C(=O)O)cc2)cc1`, the growth is 79% with HCT-15 colon; 117% with HT29 colon; 3.46% (active) with SNB-75 CNS; 90.1% in the assay on SNB-19 CNS; 84.3% with U251 CNS; 68.9% with PC-3 prostate. Further, the growth in the assay on SK-MEL-5 melanoma is 87.2%; with UACC-62 melanoma it was 18.4%; with LOX IMVI melanoma it was 75.7%; in the assay with SK-MEL-28 melanoma, 60.7%; in the assay with SK-MEL-2 melanoma, 61.9%; with EKVX NSCLC, 98.2%. The growth was 103% with SN12C renal; 68.1% in the assay with UO-31 renal; 116% with TK-10 renal; 102% in the assay with ACHN renal; 70.3% in the assay on CAKI-1 renal; 83% with A498 renal. Also, the growth in the assay on CCRF-CEM leukemia was 30.7%; in the assay with MOLT-4 leukemia, 53.1%.

Take `O=C(CCn1c[n+](CC(=O)c2ccc(F)cc2)c2ccccc21)Nc1cccc2cccnc12`: the growth is 106% with HCT-15 colon; 58.6% in the assay with HT29 colon; 75.6% with SNB-75 CNS; 71.1% in the assay on SNB-19 CNS; 79.3% in the assay with U251 CNS; 63.4% with PC-3 prostate. Moreover, the growth with SK-MEL-5 melanoma was 33.4%; with UACC-62 melanoma it was 55.7%; in the assay on LOX IMVI melanoma, 84.6%; in the assay with SK-MEL-28 melanoma, 60.1%; in the assay with SK-MEL-2 melanoma, 81.7%; in the assay with EKVX NSCLC, 89.5%. For the same compound, the growth is 94% with SN12C renal; 88.9% in the assay with UO-31 renal; 107% in the assay on TK-10 renal; 95.7% in the assay with ACHN renal; 99.9% in the assay with CAKI-1 renal; 130% with A498 renal. The values for the growth in the assay on CCRF-CEM leukemia and with MOLT-4 leukemia were 68.3% and 65.2%, respectively.

With `CCO/C=N/C1=C(C#N)C(c2ccc(OC)cc2)c2sc3c(C)cccc3c2O1` (stereo not given), the growth in the assay on HCT-15 colon was 18.2%; with HT29 colon it was 10%; in the assay with SNB-75 CNS, 28.2%; in the assay with SNB-19 CNS, 28.3%; with U251 CNS, 22.1%; in the assay on PC-3 prostate, 9.28% (active). Moreover, the growth was 39.5% in the assay with SK-MEL-5 melanoma; 17.3% in the assay with UACC-62 melanoma; 34.8% in the assay with LOX IMVI melanoma; 55.7% with SK-MEL-28 melanoma; 36.5% in the assay with SK-MEL-2 melanoma; 39.9% in the assay with EKVX NSCLC. Moreover, the growth with SN12C renal is 25.2%; in the assay with UO-31 renal it was 34.3%; in the assay with TK-10 renal it was 78.5%; with ACHN renal, 37.6%; in the assay with CAKI-1 renal it was 33.3%; with A498 renal, -15.6% (active). For the same compound, the growth in the assay on CCRF-CEM leukemia was -2.18% (active); with MOLT-4 leukemia it was 16.4%.

In the case of `CCCCCc1ccc(S(=O)(=O)Nc2cc(-c3csc(NC(=O)CN4CCN(CCO)CC4)n3)ccc2OC)cc1`, the growth is -9.25% (active) in the assay on HCT-15 colon; 4.51% (active) in the assay with HT29 colon; 92.6% in the assay with SNB-75 CNS; 31% in the assay with SNB-19 CNS; 2.41% (active) in the assay on U251 CNS; 48% in the assay with PC-3 prostate. For the same compound, the growth in the assay with SK-MEL-5 melanoma was -88.8% (active); in the assay with UACC-62 melanoma it was -32.9% (active); in the assay with LOX IMVI melanoma, -82.5% (active); in the assay on SK-MEL-28 melanoma it was -60.5% (active); in the assay with SK-MEL-2 melanoma, 94.9%; in the assay with EKVX NSCLC, 73.6%. The growth in the assay with SN12C renal is 74.7%; with UO-31 renal, 54.5%; in the assay on TK-10 renal, 104%; in the assay with ACHN renal it was 65.6%; with CAKI-1 renal, 70.8%; with A498 renal, 63.1%. Further, the growth is 4.78% (active) in the assay with CCRF-CEM leukemia and 6.18% (active) with MOLT-4 leukemia.

On to `O=C1[C@H]2Cc3c([nH]c4ccccc34)[C@@H](c3c(Cl)cccc3Cl)N2C(=O)CN1C1CCN(CC2CCCCC2)CC1`, for which the growth was 29.5% in the assay with HCT-15 colon; 20.5% with HT29 colon; 100% in the assay with SNB-75 CNS; 94.6% in the assay with SNB-19 CNS; 89.1% with U251 CNS; 63.5% in the assay on PC-3 prostate. For the same compound, the growth was 83.7% in the assay with SK-MEL-5 melanoma; 94.3% in the assay on UACC-62 melanoma; -59.9% (active) in the assay with LOX IMVI melanoma; 99.3% with SK-MEL-28 melanoma; 111% in the assay with SK-MEL-2 melanoma; 88.2% in the assay with EKVX NSCLC. In addition, the growth in the assay with SN12C renal was 87.8%; with UO-31 renal, 62.6%; in the assay on TK-10 renal, 142%; in the assay with ACHN renal it was 84.1%; in the assay on CAKI-1 renal it was 81.9%; in the assay with A498 renal, 87.2%. For the same compound, the growth in the assay on CCRF-CEM leukemia is 47.2%; with MOLT-4 leukemia, 54.6%.

`NC(N)=Nc1ccc(Oc2cccc(Nc3ccc(Cl)c(C(F)(F)F)c3)c2)cc1`: the growth is 79.5% in the assay with HCT-15 colon; 49% with HT29 colon; 47.4% in the assay with SNB-75 CNS; 24.8% in the assay on SNB-19 CNS; -27.6% (active) in the assay on U251 CNS; 28.3% in the assay with PC-3 prostate. Further, the growth in the assay with SK-MEL-5 melanoma is 43.9%; in the assay on UACC-62 melanoma it was 40.1%; with LOX IMVI melanoma, -62.4% (active); in the assay on SK-MEL-28 melanoma, 67.7%; with SK-MEL-2 melanoma, 83.7%; in the assay with EKVX NSCLC it was 36.1%. The growth is 27.1% in the assay with SN12C renal; 76.2% with UO-31 renal; 82.6% with TK-10 renal; 74% in the assay with ACHN renal; 39.8% with CAKI-1 renal; 36.7% with A498 renal. Also, the growth was 17.5% with CCRF-CEM leukemia and 17.8% in the assay on MOLT-4 leukemia.

`NC(=O)c1c(NC(=O)c2ccccc2C(F)(F)F)sc2c1CCC(=O)C2`: the growth in the assay on HCT-15 colon was 10.7%; in the assay on HT29 colon, 18.7%; in the assay with SNB-75 CNS, 44.8%; in the assay on SNB-19 CNS, 20.8%; with U251 CNS, 14.3%; in the assay on PC-3 prostate, 17.5%. For the same compound, the growth is -59.5% (active) in the assay on SK-MEL-5 melanoma; 10.4% in the assay on UACC-62 melanoma; 19.7% in the assay with LOX IMVI melanoma; 42.4% in the assay with SK-MEL-28 melanoma; 45.5% in the assay with SK-MEL-2 melanoma; 24.3% in the assay with EKVX NSCLC. Further, the growth in the assay on SN12C renal was 40.3%; with UO-31 renal, -7.49% (active); in the assay on TK-10 renal, 28.1%; in the assay on ACHN renal it was 8.24% (active); with CAKI-1 renal it was -2.3% (active); in the assay on A498 renal, 85.9%. In addition, the growth is 16.3% with CCRF-CEM leukemia and 19.9% with MOLT-4 leukemia.

For the origin of these results see PubChem BioAssay (NCI).
